{"source": "PubChem BioAssay (EPA / NIEHS)", "note": "Where “and” joins values, the source holds several entries; their conditions need not be identical. Identical values can stand only once. Results filed as inconclusive are left out. Some compounds were tested as several samples or in several runs, with calls that do not always agree. Calls of active or inactive are those of the source. How the source made its calls: active means hit-call score of the fitted dose curve at least 0.9, where 1 is the maximum; inconclusive means response in the unintended direction; inactive means score below 0.9."}
{"target": "human Retinoid X Receptor beta (RXRb), RXRB (gene 6257) (UniProt P28702)", "sequence (P28702 whole entry, looked up)": "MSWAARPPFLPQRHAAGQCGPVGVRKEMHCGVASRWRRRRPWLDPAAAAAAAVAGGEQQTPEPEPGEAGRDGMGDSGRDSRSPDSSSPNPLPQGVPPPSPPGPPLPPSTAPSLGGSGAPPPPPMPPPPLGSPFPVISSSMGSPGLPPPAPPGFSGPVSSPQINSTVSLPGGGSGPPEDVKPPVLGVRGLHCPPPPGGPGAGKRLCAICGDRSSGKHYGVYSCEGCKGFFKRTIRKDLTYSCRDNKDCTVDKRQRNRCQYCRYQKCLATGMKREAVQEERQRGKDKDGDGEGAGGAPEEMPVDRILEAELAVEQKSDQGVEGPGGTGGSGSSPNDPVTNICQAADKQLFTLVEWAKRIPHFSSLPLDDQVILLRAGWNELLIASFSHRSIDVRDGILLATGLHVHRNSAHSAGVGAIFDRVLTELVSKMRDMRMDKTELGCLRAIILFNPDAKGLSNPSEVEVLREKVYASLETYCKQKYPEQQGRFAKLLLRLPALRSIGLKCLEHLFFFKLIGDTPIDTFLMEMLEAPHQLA", "assay": "ATG_RXRb_TRANS: Attagene TRANS-FACTORIAL HepG2 Assay for human Retinoid X Receptor beta (RXRb) (AID 2283013)", "method": "ATG_TRANS is a cell-based, multiplexed-readout assay that uses HepG2, a human liver cell line, with measurements taken at 24 hours after chemical dosing in a 24-well plate.ATG_RXRb_TRANS is one of 30 assay component(s) measured or calculated from the ATG_TRANS assay. It is designed to make measurements of mRNA induction, a form of inducible reporter, as detected with fluorescence intensity signals by Reverse transcription polymerase chain reaction (RT-PCR) and Capillary electrophoresis technology.Data from the assay component ATG_RXRb_TRANS was analyzed into 1 assay endpoint. This assay endpoint, ATG_RXRb_TRANS, was analyzed in the positive analysis fitting direction relative to DMSO as the negative control and baseline of activity. Using a type of inducible reporter, measures of mRNA for gain-of-signal activity can be used to understand the reporter gene at the transcription factor-level as they relate to the gene RXRB. Furthermore, this assay endpoint can be referred to as a primary readout, because this assay has produced multiple assay endpoints where this one serves a reporter gene function. To generalize the intended target to other relatable targets, this assay endpoint is annotated to the nuclear receptor intended target family, where the subfamily is non-steroidal.\nHuman liver HepG2 cells are transiently transfected with multiple reporter transcription units (MRTUs) in 6-well plates using FuGene 6 reagent (Roche; 3 ml FuGene/1 mg DNA). The MRTU constructs are regulated by a cis-regulating element (promoter). […] A major difference between the CIS and TRANS system is that in CIS activities of endogenous TFs are measured, whereas the TRANS assay evaluates changes in activities of exogenous, chimeric NR-Gal4 proteins. […] At the end of 24 hour incubation, total RNA was isolated using TriZol reagent (Invitrogen). The isolated RNA is then reverse-transcribed using oligo(dT) primer and Mo-MLV reverse transcriptase (Invitrogen) with DNAse I (Ambion) treatment for 30 min. The one-tenth of the produced cDNA was amplified by PCR using Taq DNA polymerase (Invitrogen) and two reporter sequence-specific primers. The PCR products were fluorescently labeled by primer extension with 6-arboxyfluorescein (6-FAM) 5'-labeled reporter sequence-specific primer (2 min at 95 C, 20 s at 68 C and 10 min at 72 C) and these products were digested with 5U of HpaI (New England Biolabs) for 2h at 37 C. The fragments were purified using Qiaquick PCR columns (Qiagen), analyzed on an ABI 3130xL genetic analyzer (Applied Biosystems) with peak positions identified by using a set of X-rhodamine (ROX)-labeled MapMarker1000 molecular weight standards (BioVentures). The raw capillary electrophoresis data was processed using Attagraph software (Attagene)."}
{"smiles": "Clc1ccc(Oc2ccccc2)cc1", "AC50": "100 µM (active)"}
{"smiles": "COC(=O)C(F)(F)C(F)(F)OC(F)(C(F)(F)F)C(F)(F)OC(F)=C(F)F", "note": "(stereo not given)", "AC50": "31.8 µM (active) and 41.3 µM (active) and 28.2 µM (active)"}
{"smiles": "Nc1cc2c3c(c1)C(c1ccccc1)=N[C@@H](NC(=O)c1cccnc1)C(=O)N3CC2", "outcome": "inactive"}
{"smiles": "c1nc[nH]n1", "outcome": "inactive"}
{"smiles": "CCOP(=S)(OCC)SCSCC", "AC50": "48.2 µM (active)"}
{"smiles": "CCCCOCCOP(=O)(OCCOCCCC)OCCOCCCC", "AC50": "24.8 µM (active)", "outcome": "inactive"}
{"smiles": "OCC(F)(F)OC(F)(F)C(F)(F)OC(F)(F)CO", "outcome": "inactive"}
{"smiles": "O=[N+]([O-])c1ccc(Cl)c(Cl)c1", "outcome": "inactive"}
{"smiles": "OCC(F)(F)OC(F)(F)C(F)(F)OC(F)(F)C(F)(F)OC(F)(F)F", "AC50": "32.2 µM (active)", "outcome": "inactive"}
{"smiles": "CCCCN(CC)C(=O)SCCC", "AC50": "59.1 µM (active)"}
{"smiles": "c1cc2c3c(cccc3c1)CC2", "outcome": "inactive"}
{"smiles": "CCCN(CCC)c1c([N+](=O)[O-])cc(C(C)C)cc1[N+](=O)[O-]", "AC50": "17.9 µM (active)"}
{"smiles": "CCCCCCCc1ccc(O)cc1", "AC50": "11.1 µM (active) and 48.7 µM (active)", "outcome": "inactive"}
{"smiles": "O=P(Oc1ccccc1)(Oc1ccccc1)Oc1ccccc1", "outcome": "inactive"}
{"smiles": "NNC(N)=S", "outcome": "inactive"}
{"smiles": "Cc1ccc(O)cc1C", "outcome": "inactive"}
{"smiles": "O=[N+]([O-])c1ccccc1", "AC50": "10.7 µM (active)"}
{"smiles": "CSC(C)(C)C=NO", "outcome": "inactive"}
{"smiles": "CCC1(c2ccccc2)C(=O)N=C(O)NC1=O", "note": "(stereo not given)", "outcome": "inactive"}
{"smiles": "CC(=O)CCc1ccc2c(c1)OCO2", "outcome": "inactive"}
{"smiles": "CC(=O)c1ccc(-c2ccccc2)cc1", "outcome": "inactive"}
{"smiles": "C/C(=N\\NC(=O)Nc1cc(F)cc(F)c1)c1ncccc1C(=O)O", "outcome": "inactive"}
{"smiles": "CCOP(=O)(O)C(N)=O", "outcome": "inactive"}
{"smiles": "CCCCc1ccc(O)cc1", "AC50": "64.2 µM (active)"}
{"smiles": "Nc1ccc(Sc2ccc(N)cc2)cc1", "outcome": "inactive"}
{"smiles": "N#Cc1c(-c2ccc(Cl)cc2)[nH]c(C(F)(F)F)c1Br", "outcome": "inactive"}
{"smiles": "N#Cc1ccc(O)cc1", "outcome": "inactive"}
{"smiles": "CCOC(=O)c1ccccc1C(=O)OCC", "outcome": "inactive"}
{"smiles": "ClC(Cl)c1ccccc1", "outcome": "inactive"}
{"smiles": "CCN(CC)c1ccccc1", "outcome": "inactive"}
{"smiles": "O=P(OCC(Br)CBr)(OCC(Br)CBr)OCC(Br)CBr", "note": "(stereo not given)", "outcome": "inactive"}
{"smiles": "CC(Cc1ccc(OCC(=O)O)cc1)NCC(O)c1csc(C(F)(F)F)n1", "note": "(stereo not given)", "outcome": "inactive"}
{"smiles": "Cc1ccc(N)cc1N", "outcome": "inactive"}
{"smiles": "CN(C)C(=O)Cl", "outcome": "inactive"}
{"smiles": "Nc1ccc(Cl)cc1", "outcome": "inactive"}
{"smiles": "O=C(O)CF", "outcome": "inactive"}
{"smiles": "CC(O)C(F)(F)C(F)(F)F", "note": "(stereo not given)", "outcome": "inactive"}
